ALDH1A1 block: ALDH1A1 (human) enzyme inhibition | P00352 | actives 7.3% (n = 220,000) | Purified ALDH1A1, NADH fluorescence, propionaldehyde substrate | AID 1030 | Potency, µM (top dose mostly 75.3 µM), hits mostly inhibitors
HPGD block: HPGD (human) dehydrogenase inhibition. actives 4.3% (n = 150,000). P15428. Potency, µM, hits mostly inhibitors. purified HPGD, NADH fluorescence kinetic, PGE2 substrate
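NADH formation kinetics: reaction with 30 uM PGE2 and 1 mM NAD+ (final), 20 nM enzyme, Tris-HCl pH 8 with Tween 20, after 15 min compound preincubation at room temperature. Fluorescence change, last versus first of five reads.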
Lamin A splicing: changes lamin A minigene splicing in HeLa cells; HeLa LMNA splicing GFP/RFP minigene ratio, 48 h; Potency, µM (series often up to 46.1 µM), usual class: inhibitors; actives 0.01% (n = 200,000); active = well fitted inhibition curve with a large enough effect in the signal ratio, with a control signal flat, not every such curve was filed as active; inconclusive = small, poorly fitted or top-dose-only effect, or effect the other way, or a change in a side signal; the % refers to the signal ratio
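S3 HeLa cells stably expressing lamin A-EGFP splicing minigene plus DsRed2, 600 cells/well, 48 h compound exposure at 37C. Laser-scanning cytometry; analysed as GFP (500-530 nm)/RFP (575-640 nm) total intensity ratio; 0.5% DMSO vehicle.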
ALOX12 inhib: blocks human 12-lipoxygenase activity; purified 12-hLO, xylenol orange hydroperoxide absorbance; Potency, µM (doses to about 57.1 µM), actives largely listed as inhibitors; actives 0.12% (n = 150,000); AID 1452; active = well fitted inhibition curve with a large enough effect; inconclusive = small, poorly fitted or top-dose-only effect; also: nearly all actives have a fitted effect of over 55% in size
Target sequence (P18054 whole entry, looked up): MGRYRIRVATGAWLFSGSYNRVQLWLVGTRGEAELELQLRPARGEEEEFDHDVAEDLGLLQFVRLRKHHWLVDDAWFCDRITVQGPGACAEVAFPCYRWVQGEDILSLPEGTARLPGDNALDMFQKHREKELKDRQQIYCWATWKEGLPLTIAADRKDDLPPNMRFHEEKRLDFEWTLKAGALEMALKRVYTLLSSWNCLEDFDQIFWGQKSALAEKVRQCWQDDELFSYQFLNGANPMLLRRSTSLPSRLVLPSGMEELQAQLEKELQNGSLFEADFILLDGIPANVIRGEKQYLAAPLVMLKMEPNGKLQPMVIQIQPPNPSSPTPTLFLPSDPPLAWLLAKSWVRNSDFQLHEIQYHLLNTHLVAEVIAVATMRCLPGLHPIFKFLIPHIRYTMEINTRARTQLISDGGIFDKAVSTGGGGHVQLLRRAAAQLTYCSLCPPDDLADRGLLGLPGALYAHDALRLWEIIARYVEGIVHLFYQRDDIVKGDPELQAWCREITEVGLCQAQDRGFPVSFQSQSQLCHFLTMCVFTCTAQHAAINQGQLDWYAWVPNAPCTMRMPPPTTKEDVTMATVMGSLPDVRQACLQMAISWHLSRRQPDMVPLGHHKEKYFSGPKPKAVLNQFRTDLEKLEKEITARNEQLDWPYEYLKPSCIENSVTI
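Lipoxygenase turnover measured by absorbance at 573 and 405 nm after Fe-XO development. Human 12hLO 150 nM, arachidonate 40 uM, pH 7.0 Hepes buffer with detergent; 15 min compound preincubation, 30 min reaction.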
PNC inhibitor: perinucleolar compartment assembly inhibition; PC3M PTB-GFP, PNC prevalence imaging, 16 h; hits give low values; actives 3.1% (n = 140,000); activity change (PNC), negative = inhibition, % at 10 µM;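 active = readout at or below -70, meaning at least 70% loss of cells showing the perinucleolar compartment, a nuclear body marking cancer cells; inconclusive = readout between -30 and a set limit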
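PC3M cells stably expressing PTB-GFP, 750–1000 cells/well, treated 16 h at 37 °C with compound (23 nl of library stock), in duplicate. After paraformaldehyde fixation and Hoechst stain, imaged at 20x; PNC prevalence scored by image analysis.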
Hits are given with their value; – = inactive; ? = inconclusive; · = no result shown; [ ] = dose if it differs, or a comment. Sampled rows, rich in hits. Any-hit rate of the full collection: about 10%. Unless noted, calls follow the shape of the dose curve; as a rule, active = well fitted inhibition curve with a large enough effect (not every such curve was filed as active); inconclusive = small, poorly fitted or top-dose-only effect, or another doubt; inactive = no such curve, though single readings can be large or run the other way.

SMILES	ALDH1A1 block	HPGD block	Lamin A splicing	ALOX12 inhib	PNC inhibitor
CN1CC[C@@]2(CCCN(S(=O)(=O)c3ccccc3)C2)C1	–	–	·	–	·
CCN1C(=O)[C@H]2[C@H]3[C@H](O)[C@H](O)C/C(=N/OC)[C@@H]3CC[C@@H]2C1=O	–[13.5 µM]	·	·	·	·
CCC(=O)Nc1ccc(N2CCCCC2)cc1	–	–	–	–	–
Cc1ccccc1CNC(=O)Nc1cccs1	?	–	–	–	–
CCOc1cc(/C=C/c2cc(C(=O)O)c3ccccc3n2)ccc1O	–	–	–	–	–
O=S(=O)(c1ccccc1)N1CCC2(CC1)CN(Cc1ccccc1)C2	–	–	·	–	·
Cc1c(CN(C)C(=O)c2sc3cc(Cl)ccc3c2Cl)cnn1C	?	20µM	–	–	–
Cc1cccc(CCNC(=O)c2ccc3c(c2)nc2n3CCOC2)c1	·	·	–	·	·
Cc1ccc(SCCC(=O)NCc2ccco2)cc1	–	28µM	–	–	–
COC(=O)c1ccc2c(=O)n(CCCCCC(=O)O)c(=S)[nH]c2c1	14.1µM	?	–	–	?
Cc1cccc(C)c1NC(=O)CN1C(=O)S/C(=C\c2cccn2-c2cccc(C(=O)O)c2)C1=O	–	–	–	–	–
CCC(=O)NC1CCc2cccc(OC)c2C1 (stereo unspecified)	–	·	·	·	·
c1cncc(-c2nccc(-n3ccnc3)n2)c1	–	–	?	–	·
CN(C)c1ccc(C=C2C(=O)OC(C)(C)OC2=O)cc1	0.794µM	·	·	·	·
O=C(C(=O)N1CCN(c2cccc(Cl)c2)CC1)N1CCCCC1	–	·	·	·	·
Cc1ccc(C(=O)CNc2ccc(Br)cc2)cc1	18µM	–	–	–	–
COc1ccc(-c2cc(=O)c3ccccc3o2)cc1	?	?	?	–	·
Cc1coc(C)c1C(=O)CC1(O)C(=O)N(CCc2ccccc2)c2ccccc21 (stereo unspecified)	4.5µM	?	–	–	–
O=C(Cn1c(C(=O)N2CCN(C3CCCC3)CC2)cc2sccc21)c1ccccc1	–	·	–	–	-122
CCOC(=O)CS(=O)(=O)c1nc(-c2ccccc2)cc(C(F)(F)F)n1	–	14.1µM	?	–	?
CCCCC#CC1C=CC(OC(C)=O)C(COC(C)=O)O1 (stereo unspecified)	3.5µM	·	·	·	·
COc1cccc(Nc2ncc3nc(CCc4ccccc4)c(=O)n(CCC#N)c3n2)c1	–	?	·	–	·
CC(=O)NCCn1c(C)cc2ccccc21	–	–	–	–	?
COc1ccc(CNC(=O)C(c2cccs2)N(Cc2ccco2)C(=O)Cc2cccs2)cc1 (stereo unspecified)	2µM	–	?	–	–
Cc1ccc(Cl)cc1NC(=O)c1oc2ccc(S(=O)(=O)N(C)C3CCCCC3)cc2c1C	·	·	–	·	·
SMILES	ALDH1A1 block	HPGD block	Lamin A splicing	ALOX12 inhib	PNC inhibitor
OC(CN1CCN(c2ccccc2)CC1)c1ccc2c(c1)CCN2 (stereo unspecified)	7.1µM	–	–	–	–
NNC(=O)c1ccc(COc2cccc3cccnc23)cc1	14µM	·	–	·	·
CC1(C)CC(=O)C(C=NCCN2CCN(C(=O)c3ccccc3)CC2)=C(O)C1	–	–	–	–	–
C/C=C/c1ccc(OCCn2cncn2)c(OC)c1	25.1µM	–	–	–	?
Cc1c(C#N)c(N=CN(C)C)c(C(=O)c2ccc(Br)cc2)n1-c1ccccc1	22µM	–	–	–	?
O=C1[C@@H]2C(c3cccnc3)=NO[C@@H]2C(=O)N1c1ccc2ccccc2c1	1.6µM	·	·	·	·
O=C(C1CCOCC1)N1CCC(CO)(CCc2ccccc2)CC1	–	·	·	·	·
Cc1o[nH]c(=O)c1CC[C@H](N)C(=O)O	–	–	·	–	·
C=CC[C@](C)(O)c1ccccc1	–	–	·	–	·
CCN(C(=O)Cc1c(C(=O)O)n(C)c2ccccc12)c1ccc(F)cc1	–	·	·	·	·
O=C1NCCCCC1NC1CC(=O)N(c2ccccc2)C1=O (stereo unspecified)	–	–	–	–	–
CCCNC(=O)COC(=O)/C=C/c1cccc(F)c1	–	·	–	·	·
CCCSc1nc(-n2ncc(C#N)c2N)c2c3c(sc2n1)CCC(C)C3 (stereo unspecified)	4µM	?	?	–	–
